# An excerpt weighted towards active compounds, which were near 8% of everything screened.
# HT1080 IDH1KD tx – qHTS for induction of synthetic lethality in tumor cells producing 2HG: qHTS for the HT-1080-IDH1KD cell line; HT-1080 IDH1 knockdown viability, ATP luminescence, 48 h; Potency, µM (titrated, usually from 46.1 µM), actives largely listed as cytotoxic; 2% of 360,000 active
#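 In this qHTS, HT-1080 cells depleted of IDH1 are exposed for 48 h at 37 °C to compound titrations. Toxicity is scored from CellTiter-Glo luminescence, with DMSO as full viability and medium alone as none.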
# HT1080-NT tox – qHTS for induction of synthetic lethality in tumor cells producing 2HG: qHTS for the HT-1080-NT fibrosarcoma cell line; HT-1080-NT fibrosarcoma viability, CellTiter-Glo ATP luminescence, 48 h; Potency, µM (series often up to 46.1 µM), most hits filed as cytotoxic; 1.6% of 360,000 active;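 further: NT is the 2HG producing partner of a matched IDH1 knockdown line; nearly all actives have a fitted effect of over 55% in size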
#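 Fibrosarcoma NT cells, 750 per well in 5% FBS RPMI, were exposed to compound for 48 hours. Viability: CellTiter-Glo luminescence.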
# KB-V1 MDR tox – qHTS assay for MDR1-selective chemotherapeutics: Primary screen using the drug-selected MDR subline cells KB-V1; KB-V1 MDR cells viability, CellTiter-Glo, 72 h; Potency, µM (titrated, usually from 46.1 µM), usual class: cytotoxic; 3.4% of 400,000 active; AID 1347076, 2019; further: nearly all actives have a fitted effect of over 60% in size
#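 Following 72 h at 37 degrees C with compound, KB-V1 cell viability was read by CellTiter-Glo luminescence, medium being phenol-red-free DMEM plus 10% FBS; concentration-response parameters came from normalized, curve-fitted qHTS data.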
# KB-3-1 cytotox – qHTS assay for MDR1-selective chemotherapeutics: Primary screen using the parental adenocarcinoma cell KB-3-1; KB-3-1 viability, CellTiter-Glo ATP luminescence, 72 h; Potency, µM (doses to about 46.1 µM), actives largely listed as cytotoxic; 1.4% of 400,000 active; further: nearly all actives have a fitted effect of over 60% in size
#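 KB-3-1 parental drug-naive adenocarcinoma cells in DMEM/10% FBS, incubated 72 h at 37 C with pin-transferred compounds across a concentration series. Viability by CellTiter-Glo luminescence; concentration-response curves fitted after normalization.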
# MCF10A rereplic – A quantitative high throughput screen for small molecules that induce DNA re-replication in MCF 10a normal breast cells. MCF 10A DNA re-replication, Hoechst nuclear intensity, 48 h. 2.9% of 350,000 active. Potency, µM (series often up to 46.1 µM), hits mostly activators; further: nearly all actives have a fitted effect of over 50% in size
# SW480 rerep – A quantitative high throughput screen for small molecules that induce DNA re-replication in SW480 colon adenocarcinoma cells; SW480 DNA re-replication, Hoechst DNA content imaging, 48 h; Potency, µM (highest dose often 46.1 µM), usual class: activators; 1.8% of 340,000 active; further: nearly all actives have a fitted effect of over 55% in size
#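 Image-based DNA-content assay: after two days of treatment, nuclei were labelled with the DNA dye Hoechst and imaged, and hits were compounds raising the count of nuclei showing high fluorescence intensity.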
# Numbers stand for hits; i = inactive; ? = inconclusive; nt = no result given. The call rests on the fitted dose curve; in most records, active means well fitted curve in the direction sought with a large enough effect; inconclusive means small, poorly fitted or top-dose-only effect, or another doubt; inactive means no such curve, though single readings can be large; an effect the other way counts as inactive or inconclusive.
SMILES,HT1080 IDH1KD tx,HT1080-NT tox,KB-V1 MDR tox,KB-3-1 cytotox,MCF10A rereplic,SW480 rerep
CCN(CC)c1ccc2cc(C(C)=O)c(=O)oc2c1,i,i,i,i,10µM,20.6µM
Cc1cccc(C(=O)Nc2ccccc2SCC(=O)Nc2ccc(C)c(Cl)c2)c1,?,i,?,12µM,?,?
Clc1ccccc1OCc1nnc(-c2ccccc2Br)o1,i,i,i,i,i,i
CCc1noc(C)c1C(=O)OCC(=O)N(C)c1c(N)n(Cc2ccccc2)c(=O)[nH]c1=O,i,i,?,i,i,i
CCOCCCn1c(=NC(=O)c2ccco2)c(C(=O)OCC)cc2c(=O)n3cccc(C)c3nc21,i,i,?,i,?,1.64µM
O=C1c2ccccc2C(Nc2ccc(Cl)cc2)N1CCN1CCOCC1 (stereo unspecified),i,i,i,i,i,i
COc1ccc2ccccc2c1CNC(C)CCc1ccccc1 (stereo unspecified),18µM,?,i,i,?,?
COC(=O)c1ccccc1S(=O)(=O)N(Cc1ccco1)Cc1cc2cc(OC)ccc2[nH]c1=O,i,i,8.2µM,i,i,i
COC(=O)c1ccc(/C=N/N2CCN(Cc3ccc(C)cc3C)CC2)cc1,i,i,18µM,i,i,i
Cc1ccc(C)c(NC(=O)CSc2nnc(-c3ccccc3)o2)c1,i,i,i,i,i,i
COc1ccccc1N(C(=O)c1ccco1)C(C(=O)NC1CCCC1)c1ccncc1 (stereo unspecified),i,i,i,i,i,i
COc1cc(NC(=O)c2ccc([N+](=O)[O-])o2)ccc1NC(=O)c1ccco1,i,i,i,?,i,?
COc1ccc2[nH]c3c(c2c1)CCn1c-3nc2ccccc2c1=O,i,i,i,i,?,i
O=C(CCl)NNC(=O)c1c(O)c2ccccc2[nH]c1=O,15µM,12µM,?,15µM,i,?
CCc1c(C)nc2ncnn2c1Nc1ccc(C)cc1,i,i,i,i,i,i
O=C(NC1CCCCC1)C(c1ccncc1)n1c(=O)c(-c2cc3ccccc3[nH]2)nc2ccccc21 (stereo unspecified),?,?,16µM,21µM,nt,nt
CCCOc1cccc(C(=O)Nc2cc(-c3nc4ccccc4[nH]3)ccc2C)c1,nt,nt,i,?,nt,nt
O=C1CC(N2CCN(c3nc4ccccc4s3)CC2)C(=O)N1c1cccc(F)c1 (stereo unspecified),i,i,i,18.4µM,i,i
COc1ccc2c(c1)[N+](C)(C)C(C)(C)C=C2C,i,i,i,i,i,i
CCN(CC)C1CCN(Cc2cn[nH]c2-c2ccc(OC)c(F)c2)C1 (stereo unspecified),i,i,i,i,i,4.1µM
COc1ccc(NC(=O)c2cc(S(=O)(=O)N3CCCCC3)cn2C)cc1Cl,nt,nt,i,i,nt,nt
O=C(Nc1cc2c(cc1Br)OCCCO2)c1cccnc1,i,i,i,i,i,i
CCC(C)NC(=O)CN1C(=O)c2cccnc2Sc2ccccc21 (stereo unspecified),nt,nt,i,i,nt,nt
O=[N+]([O-])c1c(NCCCO)cc(N2CCN(Cc3ccc4c(c3)OCO4)CC2)c2nonc12,i,i,16µM,i,?,i
Cn1c(SCc2ccc(Br)cc2)nc2c(c1=O)SCC2,i,i,20.6µM,20.6µM,i,i
COCc1ccc(C(=O)NCC2(N3CCCCC3)CCCCC2)cc1,i,?,i,i,i,i
O=C(COc1cccc2c1CCN(Cc1ccc(Br)cc1)C2=O)NCc1ccco1,i,i,2.6µM,?,i,i
